About 83,000 compounds went through this panel and 20% of them were active in at least one assay; those are over-represented in the sample as a whole.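 Negative percent growth values reflect cell death: -40 means 40% of the cells present at the start died, and -100 means all died.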 A number with no mark means an inactive call. Calls of active or inactive are those of the source. How the source made its calls: active means growth percent below 10; inactive means the rest.
Legend:
Experiment in all cases: NCI-60 one-dose screen, 48 h (100 = growth as untreated, 0 = no growth, -100 = all killed)
Conditions in all cases: 10 µM unless noted
SR leukemia = test system: SR leukemia
RPMI-8226 leukemia = test system: RPMI-8226 leukemia
OVCAR-8 ovarian = test system: OVCAR-8 ovarian
OVCAR-5 ovarian = test system: OVCAR-5 ovarian
OVCAR-4 ovarian = test system: OVCAR-4 ovarian
SK-OV-3 ovarian = test system: SK-OV-3 ovarian
OVCAR-3 ovarian = test system: OVCAR-3 ovarian
NCI/ADR-RES ovarian = test system: NCI/ADR-RES ovarian
T-47D breast = test system: T-47D breast
MDA-MB-435 melanoma = test system: MDA-MB-435 melanoma
SW-620 colon = test system: SW-620 colon
MCF7 breast = test system: MCF7 breast
HCT-116 colon = test system: HCT-116 colon
HCC-2998 colon = test system: HCC-2998 colon
KM12 colon = test system: KM12 colon
HS 578T breast = test system: HS 578T breast
BT-549 breast = test system: BT-549 breast

O=C(O)CCCCCNC(=O)OCc1ccccc1
growth (SR leukemia): 98%
growth (RPMI-8226 leukemia): 81.5%
growth (OVCAR-8 ovarian): 112%
growth (OVCAR-5 ovarian): 97.7%
growth (OVCAR-4 ovarian): 98.5%
growth (SK-OV-3 ovarian): 106%
growth (OVCAR-3 ovarian): 104%
growth (NCI/ADR-RES ovarian): 110%
growth (T-47D breast): 97.6%
growth (MDA-MB-435 melanoma): 99.8%
growth (SW-620 colon): 95.2%
growth (MCF7 breast): 93.6%
growth (HCT-116 colon): 92.9%
growth (HCC-2998 colon): 105%
growth (KM12 colon): 101%

NS(=O)(=O)c1cc(=O)[nH]c(=O)[nH]1
growth (SR leukemia): 135%
growth (RPMI-8226 leukemia): 118%
growth (OVCAR-8 ovarian): 114%
growth (OVCAR-5 ovarian): 112%
growth (OVCAR-4 ovarian): 110%
growth (SK-OV-3 ovarian): 108%
growth (OVCAR-3 ovarian): 116%
growth (HS 578T breast): 102%
growth (NCI/ADR-RES ovarian): 109%
growth (T-47D breast): 113%
growth (BT-549 breast): 107%
growth (MDA-MB-435 melanoma): 105%
growth (MCF7 breast): 101%
growth (HCT-116 colon): 105%
growth (HCC-2998 colon): 121%
growth (KM12 colon): 104%

CC(=O)NC(CCc1ccc(Cl)c(Cl)c1)c1cccc(O)c(=O)c1 (stereo not given)
growth (SR leukemia): 6.21% (active)
growth (RPMI-8226 leukemia): 13.9%
growth (OVCAR-8 ovarian): 13.9%
growth (OVCAR-5 ovarian): 47%
growth (OVCAR-4 ovarian): 24.5%
growth (SK-OV-3 ovarian): 12.7%
growth (OVCAR-3 ovarian): 20.1%
growth (HS 578T breast): 54.1%
growth (T-47D breast): 17.7%
growth (BT-549 breast): 19.3%
growth (MDA-MB-435 melanoma): 21.5%
growth (SW-620 colon): 23.8%
growth (MCF7 breast): 19.3%
growth (HCT-116 colon): 15.9%
growth (HCC-2998 colon): 22.6%
growth (KM12 colon): 18.1%

CCCCN(C=S)CCCC
growth (SR leukemia): 91.9%
growth (RPMI-8226 leukemia): 101%
growth (OVCAR-8 ovarian): 95%
growth (OVCAR-5 ovarian): 102%
growth (OVCAR-4 ovarian): 112%
growth (SK-OV-3 ovarian): 88.6%
growth (OVCAR-3 ovarian): 108%
growth (HS 578T breast): 97.1%
growth (NCI/ADR-RES ovarian): 107%
growth (T-47D breast): 81%
growth (BT-549 breast): 97.4%
growth (MDA-MB-435 melanoma): 105%
growth (SW-620 colon): 96.4%
growth (MCF7 breast): 87.6%
growth (HCT-116 colon): 98.9%
growth (HCC-2998 colon): 102%
growth (KM12 colon): 102%

Cc1ccc(OC(=O)c2ccccc2)cc1
growth (SR leukemia): 102%
growth (RPMI-8226 leukemia): 113%
growth (OVCAR-8 ovarian): 101%
growth (OVCAR-5 ovarian): 100%
growth (OVCAR-4 ovarian): 114%
growth (SK-OV-3 ovarian): 107%
growth (OVCAR-3 ovarian): 115%
growth (HS 578T breast): 141%
growth (NCI/ADR-RES ovarian): 113%
growth (T-47D breast): 108%
growth (MDA-MB-435 melanoma): 112%
growth (SW-620 colon): 111%
growth (MCF7 breast): 97.4%
growth (HCT-116 colon): 105%
growth (HCC-2998 colon): 107%
growth (KM12 colon): 108%
